Assay outcomes (PubChem)
ATXN viability = viability counter-screen for ATXN expression inhibitors. Potency, µM (doses to about 56.7 µM), usual class: cytotoxic. AID 651635. S2 cells (HEK-293 line with an ATXN2-luciferase reporter) viability, CellTiter-Fluor protease fluorescence, 24 h. hit rate 0.49% among 400,000; also: nearly all actives have a fitted effect of over 40% in size
HepG2 viability = kills HepG2 cells in TGF-b inhibitor counter-screen | HepG2 CAGA-GFP viability, ATP luminescence, 18 h | Potency, µM (highest dose often 46.1 µM), hits mostly cytotoxic | hit rate 0.76% among 410,000 | AID 588856
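CellTiter-Glo luminescence gave cytotoxicity after 18 hours at 37 degrees C. The cells were HepG2 CAGA-GFP in 1% FBS DMEM, stimulated with 500 pg/mL TGF-beta after compound addition. %Activity was normalised to no-cell wells (complete cell-killing) and DMSO (no toxicity), and curves were fitted and classified.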
DRD3 antagonist = blocks the human D3 dopamine receptor | AID 652054 | hit rate 2.5% among 360,000 | P35462 | D3R cells, DiscoveRx beta-arrestin luminescence, antagonist mode; stronger effect = lower value | max response, negative = inhibition, %; in the data active = max response below about -50%; inconclusive = no clear call, values can overlap the other calls
Target sequence (P35462 whole entry, looked up): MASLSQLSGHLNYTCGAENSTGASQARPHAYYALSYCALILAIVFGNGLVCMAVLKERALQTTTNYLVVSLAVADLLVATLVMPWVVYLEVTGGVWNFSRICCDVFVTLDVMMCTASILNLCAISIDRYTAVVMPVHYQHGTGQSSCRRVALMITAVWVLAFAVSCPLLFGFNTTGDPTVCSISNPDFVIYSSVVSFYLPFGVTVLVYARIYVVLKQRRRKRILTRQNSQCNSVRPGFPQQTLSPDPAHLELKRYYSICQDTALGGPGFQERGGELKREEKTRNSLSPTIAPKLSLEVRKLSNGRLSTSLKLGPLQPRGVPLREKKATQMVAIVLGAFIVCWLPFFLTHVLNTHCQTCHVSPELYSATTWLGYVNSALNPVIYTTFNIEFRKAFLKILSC
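Cells expressing the human receptor were seeded at 1500 cells/well, incubated overnight at 37 degrees C in 5% CO2, then exposed to library compounds with dopamine controls for 90 minutes at 37 degrees C before luminescent detection.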
TGFb inhibitor = inhibitors of TGF-b signaling; Potency, µM (doses to about 46.1 µM), usual class: inhibitors; hit rate 1.2% among 410,000; HepG2 CAGA-GFP TGF-b/SMAD3 reporter, GFP fluorescence, 18 h; TGF-beta stimulated, 500 pg/mL final; AID 588855; also: nearly all actives have a fitted effect of over 65% in size
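Read-out: total well GFP (ex488/em500-530) summed from mean per-cell fluorescence. Cells: HEPG2 CAGA-GFP, 1% FBS DMEM, 18 h at 37 degrees C with 500 pg/mL final TGF-beta. Unstimulated wells served as the full-inhibition control; stimulated DMSO wells = 0%.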
ATXN2 expr inh = reduces ATXN2 reporter expression in HEK-293 cells; HEK-293 ATXN2-luciferase reporter, luminescence, 24 h; hit rate 0.72% among 360,000; Potency, µM (titrated, usually from 57 µM), hits mostly inhibitors; also: nearly all actives have a fitted effect of over 55% in size
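ATXN2-luciferase reporter cells (luciferase flanked by upstream and downstream ATXN2 gene portions) were treated 24 h at 37 °C with compounds at up to 57 uM. SteadyGlo luminescence gave expression; GF-AFC fluorescence gave viability.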
D3 ag = activates the human D3 dopamine receptor; P35462; D3R DiscoveRx beta-arrestin cells, luminescence, 90 min; max activation, %; hit rate 0.58% among 410,000; AID 652048; in the data active = max activation above about 30%
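Cells at 1500/well, incubated overnight, then treated with pinned compounds (dopamine as control) for 90 min at 37 degrees C. DiscoveRx reagent added for 30 - 60 minutes at room temperature; luminescence read.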
Numbers stand for hits; n = inactive; u = inconclusive; x = no result shown; ! = not active in a repeat. In the library only some 4.7% were active in any assay of this set; here they are far more common. Unless noted, calls follow the shape of the dose curve; as a rule, active = well fitted curve in the direction sought with a large enough effect; inconclusive = small, poorly fitted or top-dose-only effect, or another doubt; inactive = no such curve, though single readings can be large; an effect the other way counts as inactive or inconclusive.

SMILES	ATXN viability	HepG2 viability	DRD3 antagonist	TGFb inhibitor	ATXN2 expr inh	D3 ag
Cc1cn([C@H]2C[C@H](O)[C@@H](CNCC3=Cc4cc(O)ccc4OC3)O2)c(=O)[nH]c1=O	n	n	u	n	n	39
OC1(c2cccnc2)CCN(Cc2ccc3c(c2)CN(Cc2cc(F)cc(F)c2)CCO3)CC1	n	x	x	x	x	x
CCOc1ccccc1CNC(=O)C1CCN(c2nnc(C)c3c(C)n(-c4ccc(C)cc4)nc23)CC1	x	10µM!	n	11.2µM	u	n
C=CC[C@H](CC(=O)N(CCO)Cc1ccccc1)C(=O)N[C@H](COC(=O)[C@H](CC=C)CC(=O)OC(C)(C)C)Cc1c[nH]c2ccccc12	22µM	n	n	u	u	n
Cc1ccccc1OCC(O)CN1CCN(CCN2C(=O)c3cccc4cccc(c34)C2=O)CC1 (stereo unspecified)	u	n	-86.0	n	n	n
c1ccc(C2CCC(N3CCN(c4ccccc4)CC3)CC2)cc1 (stereo unspecified)	n	n	-52	n	n	n
O=C(NCCN1CCN(c2ccccc2)CC1)C1(S(=O)(=O)c2ccc(Cl)cc2)CC1	n	n	-53	n	n	n
CCC(=O)N1CCN(c2ccc(NC(=O)c3cc4ccccc4o3)cc2Cl)CC1	u	n	n	u	u	n
O=C(NCCOc1ccccc1)c1ccc2c(c1)OCO2	n	n	n	n	4.47µM	n
CN(C)S(=O)(=O)c1cccc(N=C2NN=C(c3ccccc3)CS2)c1	u	n	n	n	n	n
COc1cc(NC(=O)c2ccno2)cc(C(=O)Nc2cccc(C(F)(F)F)c2)c1	u	n	n	n	u	n
CCN1CCN(c2ccc(NC(=O)COc3ccccc3Cl)cc2)CC1	n	n	-64	n	n	n
Cc1nn(-c2ccccc2)c(Cl)c1/C=C/C(=O)c1ccccc1	n	11.2µM	n	u	n	n
CCc1ccc2nc(N3CCC(C(=O)O)CC3)sc2c1	n	n	x	n	14.1µM	n
Cc1cccc(OCCCN2CCCCCC2)c1	n	n	-51	n	n	n
Cc1ccc2nc(SCC(=O)c3c[nH]c4ccccc34)[nH]c2c1	n	n	n	u	n	n
O=[N+]([O-])c1ccc2nc(CO)[nH]c2c1	x	n	x	n	x	x
O=C(C[n+]1cc(-c2ccc(Cl)cc2)n2c1CCCCC2)c1ccccc1	n	n	-62.6	n	n	n
Cc1ccc(N/C(N)=N/c2nc(C)cc(N3CCCCC3)n2)c(C)c1	u	n	n	u	22.4µM	n
CC1(C)OC(=O)C2(Cc3cc(C(F)(F)F)ccc3N3CCCCC32)C(=O)O1 (stereo unspecified)	x	n	x	n	x	x
COCC(=O)Nc1cc(C(=O)NC2CCCc3ccccc32)c2c(c1)nc(-c1ccncc1)n2C (stereo unspecified)	n	x	x	x	x	x
COc1ccc(C(CNC(=O)CNC(=O)c2cccc(C)c2)N2CCOCC2)cc1 (stereo unspecified)	n	n	n	n	n	n
O=c1[nH]/c(=C/c2ccc3c(c2)OCO3)c(=O)[nH]/c1=C\c1ccc2c(c1)OCO2	x	n	x	n	x	x
Cc1ccc(C(=O)NNC(=O)CSc2nnc3c(n2)[nH]c2ccc(C)cc23)cc1	u	n	n	n	u	n
CCCS(=O)(=O)N1CCN(CC2CC3C=CC2C3)CC1 (stereo unspecified)	n	n	n	n	n	n
O=C(C1=C(O)C(=O)N(c2ncccn2)C1c1cccc(Cl)c1)c1ccco1 (stereo unspecified)	u	n	-74	n	n	n
CC(CC(=O)Nc1ccc2c(c1)c(=O)n(C)n2-c1ccccc1F)c1ccccc1 (stereo unspecified)	n	n	-90	n	n	n
COc1ccc(Br)cc1/C=N/NC(=O)c1ccc(COc2ccc3c(c2)CCC3)o1	n	n	n	n	n	n
O=C(O)C(=O)Nc1cccc(C2=NN=N[N]2)c1	n	x	x	x	n	x
